Tests used:
Assay in all cases: PBM binding z-score (relative to random genomic background probes); higher = stronger binding; sequences stand for … in GC…GCGATTGACAGCGTAGAATGAAGG
[1] = tested on: RARb homodimer (NR concentration 270 nM)
Summary of the method: (§1)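 Probes were double-stranded and carried 34-nt variable regions with direct-repeat seeds, single-nucleotide variants, half-site ablations and random human genomic background sequences, printed on custom Agilent 4×180K protein-binding microarrays. Arrays were incubated 1 h with ligand-free nuclear receptor dimers in PBS pH 7.4, 2% milk, 0.02% Triton X-100, 1 mM DTT, 0.2 mg/mL BSA and 0.4 mg/ml salmon testes DNA. Antibodies against each partner (one per run) detected binding, and scanned fluorescence was regression-normalized. Binding z-scores use the random background probes as reference.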

[2] = tested on: RARg:RXRa (NR concentration 270 nM, RXRa partner concentration 90 nM)
Summary of the method: as §1

[3] = tested on: RARg homodimer (NR concentration 270 nM)
Summary of the method: as §1

[4] = tested on: RXRa DBDmut IVT, anti-RXR (DBD mutation: RXRa K156A/R161A, NR concentration 90 nM)
Summary of the method: as §1

[5] = tested on: RXRa homodimer (NR concentration 180 nM)
Summary of the method: as §1

[6] = tested on: THRa:RXRa (NR concentration 90 nM, RXRa partner concentration 90 nM)
Summary of the method: as §1

[7] = tested on: THRa homodimer (NR concentration 90 nM)
Summary of the method: as §1

[8] = tested on: VDR homodimer (NR concentration 270 nM)
Summary of the method: as §1

[9] = tested on: VDR:RXRa (NR concentration 270 nM, RXRa partner concentration 90 nM)
Summary of the method: as §1

Sequence | PBM binding z-score [1] | PBM binding z-score [2] | PBM binding z-score [3] | PBM binding z-score [4] | PBM binding z-score [5] | PBM binding z-score [6] | PBM binding z-score [7] | PBM binding z-score [8] | PBM binding z-score [9]
AGAACGAGGGCAATGAGGTGATAGCACGGGTGGC | 1.58 | 1.49 | 1.52 | 1.37 | 1.04 | 2.46 | 0.988 | 1.57 | –
CCTATTAGTTGACCATAAGGGCAACCGGAGCTCG | 2.03 | 1.22 | 1.19 | 0.709 | 0.658 | 1.87 | 1.53 | 1.15 | –
ATCTCTAGGTAAAGATCGTTCAGTGAATGCAAAT | 0.111 | 0.0557 | 0.231 | -0.238 | -0.178 | 0.22 | -0.0507 | 0.139 | –
ACTCGGAGGACAAAGGTTAGAGCTACGCCAGTGA | 1.89 | 2.94 | 1.93 | 0.75 | 1.7 | 1.76 | -0.114 | 0.17 | –
TCAGACAGGTGACGGTAACTCAGGTACGCAGTCG | 0.517 | 0.188 | 0.328 | 0.683 | 0.84 | 0.492 | 0.00718 | -0.0333 | –
TGAATGAGGTTATAAGTTCAGGGAACGTTGCAAA | 2.54 | 4.88 | 2.27 | 1.49 | 3.46 | 2.58 | 0.487 | 2.85 | –
CCTTACGGGTCACTGATAGGTTATAGCATTTGGA | 3.34 | 5.65 | 4.89 | 1.85 | 5.48 | 2.74 | 0.24 | 1.17 | –
CGAACTAGGTAAGAACAGGACAGTGAAGGATGAT | -0.183 | 0.0419 | 0.345 | -0.391 | -0.0524 | 0.664 | -0.177 | -0.504 | –
CAAACTAGGTCAACAGGTCAAAGTCCGCTTCCCG | 4.94 | 6.85 | 6.36 | 2.45 | 5.98 | 3.78 | 1.9 | 2.78 | –
ATACCAAGGTGATCGTGATGTCGTTGATACTAAC | 0.279 | 0.25 | 0.334 | 0.0865 | 0.28 | 0.81 | 0.541 | 0.117 | –
TTGCCTAGGTCATGGGCCAGTATACCACGCGAAC | 3.1 | 4.39 | 4.41 | 0.413 | 3.94 | 3.35 | 1.54 | 0.622 | –
CCGAGTAGGTTATGGAGCATTCAGGCAACGGTGA | 0.461 | 0.362 | 0.489 | 0.355 | 0.308 | 0.145 | 0.277 | 0.244 | –
CCTACTAGGCCAAAAAGGTCATTGATGCCGATAA | 4.74 | 4.81 | 4.61 | 1.38 | 4.95 | 3.35 | 0.809 | 2.99 | –
GCAGACAGGTGAAACGCAGGTTACTCAGGGTGGC | 0.785 | 2.09 | 0.458 | -0.376 | 1.07 | 1.88 | -0.27 | -0.446 | –
TTACCGAGGTGAGCTGAGGTCGTTGATCCAACTC | 1.58 | 1.48 | 1.04 | 0.0413 | 1.7 | – | 1.88 | 1.73 | –
CTCGAAAGGTCGTGCTCAGGTCAGTATACCAAAC | 4.16 | 7.03 | 4.92 | 2.37 | 5.35 | – | 2.7 | 2.45 | –
AATACAGGGTCATCGGAGGCCAGAGTACGCACAG | 4.26 | 5.91 | 5.05 | 3.51 | 6.76 | – | 1.96 | 3.88 | –
TAGCCGAGGTCAGATCGGGCCAGTATACGCTATA | 3.62 | 5.06 | 5.59 | 2.66 | 4.74 | – | 1.32 | 2.08 | –
CGCGAAAGGTCGGTTGAGGTGAGTATACGGATAA | 2.23 | 2.88 | 2.61 | 0.708 | 2.44 | – | 1.65 | 0.652 | –
TAGCCTAGGTCAGATCGGGTCAGTATACGCTATA | 3.56 | 3.77 | 4.62 | -0.194 | 2.58 | – | 1.29 | 0.51 | 3.75
CAAACTAGGTCATGAGGTCAAAGTCCGCTTCCCG | 5.22 | 7.26 | 6.81 | 3.45 | 7.98 | – | 4.88 | 5.84 | –
ATATGTAGGTTAGCTGGGGTCATTCATACTAGGC | 3.88 | 4.01 | 3.08 | 2.52 | 5.44 | – | 3.63 | 4.81 | –
GATACAGGGGCAGCTAGAGGCCAGAGTATGGAAA | 1.18 | 2.18 | 1.15 | -0.0216 | 0.387 | – | -0.373 | -0.000725 | –
CCTAGTTGGTCAACGTCACACACGCTATAGGTAC | 1.13 | 0.774 | 1.18 | 0.857 | 0.526 | – | 0.632 | 0.435 | –
CGTCCAAGGTCATAGGAGGTCAGAGAAGACAGAT | 5.31 | 6.78 | 7.13 | 4.15 | 6.71 | – | 3.44 | 4.23 | –
GGAACGTGGGCATTCGAGTTGATAGCATGGCGAT | -0.657 | -0.318 | -0.321 | -0.166 | -0.389 | – | -1.07 | 0.0395 | –
ACTCGGAGGACAAAGATCAGAGCTACGCCAGTGA | -0.272 | 0.568 | 0.931 | 0.426 | 0.18 | – | -0.696 | -0.571 | –

— the supplement of paper PMC6555819
